Test [1] can be described thus: antimalarial activity against Dd2 strain (AID 2302;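 active = growth inhibition above 50% at the single 2 µM test dose, taken to imply half-maximal potency below 2 µM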;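 note: 0% = DMSO untreated growth and 100% = chloroquine plus artemisinin killed control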). The conditions noted are these: P. falciparum Dd2 in RBCs, LDH growth readout, 72 h; at 2 µM; stronger effect = higher value.
Test [2] can be described thus: HepG2 cytotoxicity, primary screen, cytotoxicity control for P. falciparum antimalarial project, cell-based, ATP luminescence (AID 2303;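 active = inhibition above 50%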;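 note: 0% = DMSO wells and 100% = digitonin-killed cells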). The conditions noted are these: HepG2 viability, 24-48 h, at 10 µM, stronger effect = higher value.
For test [3], the target named is L-lactate dehydrogenase (Plasmodium falciparum (isolate CDC / Honduras)) (UniProt Q27743). Put plainly: PfLDH activity inhibition – cell lysate, 3D7 strain, counter-screen for P. falciparum growth inhibition project (AID 2304).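 Note: 0% = vehicle and 100% = reference inhibitor.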 Conditions: P. falciparum 3D7 crude extract, LDH APAD/NBT absorbance; at 2 µM; stronger effect = higher value. For orientation: The purpose of a counterscreen is to sort out artefacts and off-target activity.
Sequence of L-lactate dehydrogenase (Plasmodium falciparum (isolate CDC / Honduras)) (Q27743 whole entry, looked up): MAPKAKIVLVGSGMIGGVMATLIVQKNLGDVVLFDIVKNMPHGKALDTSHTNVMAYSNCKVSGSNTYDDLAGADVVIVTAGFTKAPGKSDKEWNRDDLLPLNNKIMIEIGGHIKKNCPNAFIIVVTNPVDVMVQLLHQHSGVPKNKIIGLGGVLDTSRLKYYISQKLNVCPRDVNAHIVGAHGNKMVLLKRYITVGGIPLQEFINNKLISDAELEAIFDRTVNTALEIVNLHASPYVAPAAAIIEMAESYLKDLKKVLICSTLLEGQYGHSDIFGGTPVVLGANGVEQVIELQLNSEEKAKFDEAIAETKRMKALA

Test [4] can be described thus: inhibition of 3D7 malaria parasite growth – strain 3D7 (AID 2306).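 Note: 0% = DMSO wells and 100% = chloroquine plus artemisinin control wells.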 The conditions noted are these: P. falciparum 3D7 erythrocytic growth, LDH absorbance, 72 h; at 2 µM; stronger effect = higher value.
The target of test [5] is Calcium-dependent protein kinase 1 (Plasmodium falciparum (isolate 3D7)) (UniProt P62344). Put plainly: PfCDPK1 kinase inhibitors, biochemical, TCAMS library (AID 1159585; cut-off not given, nearly all actives have IC50 up to about 0.98 µM;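 note: inhibitors leave more ATP so luminescence rises with inhibition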). The conditions noted are these: recombinant PfCDPK1, Kinase-Glo ATP depletion luminescence. (Kinase-Glo measures the ATP left after a reaction by luminescence.)
Sequence of Calcium-dependent protein kinase 1 (Plasmodium falciparum (isolate 3D7)) (P62344 whole entry, looked up): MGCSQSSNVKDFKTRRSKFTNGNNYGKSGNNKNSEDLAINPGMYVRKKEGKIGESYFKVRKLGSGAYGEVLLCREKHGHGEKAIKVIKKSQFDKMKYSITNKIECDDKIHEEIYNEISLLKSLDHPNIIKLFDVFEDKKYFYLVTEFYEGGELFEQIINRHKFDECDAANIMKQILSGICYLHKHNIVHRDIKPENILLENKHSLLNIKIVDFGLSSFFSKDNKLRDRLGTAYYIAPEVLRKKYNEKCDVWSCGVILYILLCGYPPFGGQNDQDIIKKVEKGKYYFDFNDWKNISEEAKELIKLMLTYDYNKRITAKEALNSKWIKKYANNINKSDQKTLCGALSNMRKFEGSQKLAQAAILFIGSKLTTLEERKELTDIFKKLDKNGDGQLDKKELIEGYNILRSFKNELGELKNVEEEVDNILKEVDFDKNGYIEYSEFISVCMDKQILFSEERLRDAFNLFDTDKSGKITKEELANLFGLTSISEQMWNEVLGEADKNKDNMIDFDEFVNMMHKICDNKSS
Test [6] deals with Plasmodium falciparum protein kinase 6 (PK6, PF3D7_1337100) (UniProt Q8IDW1). The test can be described thus: PfPK6 kinase inhibitors, biochemical, TCAMS library (AID 1159586). Conditions: recombinant PfPK6, Kinase-Glo ATP depletion luminescence.
Sequence of Plasmodium falciparum protein kinase 6 (PK6, PF3D7_1337100) (Q8IDW1 1-305): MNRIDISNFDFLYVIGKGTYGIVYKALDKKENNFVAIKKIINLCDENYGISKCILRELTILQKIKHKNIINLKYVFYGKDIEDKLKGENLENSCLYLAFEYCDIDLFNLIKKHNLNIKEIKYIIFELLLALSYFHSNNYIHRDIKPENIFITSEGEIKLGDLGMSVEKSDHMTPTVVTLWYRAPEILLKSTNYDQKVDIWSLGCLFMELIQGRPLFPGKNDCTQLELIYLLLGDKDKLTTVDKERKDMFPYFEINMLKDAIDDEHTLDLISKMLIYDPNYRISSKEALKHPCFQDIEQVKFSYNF
The target of test [7] is Protein kinase 7 (PK7), Plasmodium falciparum 3D7 (PF3D7_0213400) (UniProt Q7YTF7). The test can be described thus: inhibition of Plasmodium PK7 catalytic activity – biochemical, TCAMS antimalarial set, Kinase-Glo luminescence (AID 1159587). Conditions: recombinant PfPK7, Kinase-Glo ATP depletion luminescence.
Sequence of Protein kinase 7 (PK7), Plasmodium falciparum 3D7 (PF3D7_0213400) (Q7YTF7 1-343): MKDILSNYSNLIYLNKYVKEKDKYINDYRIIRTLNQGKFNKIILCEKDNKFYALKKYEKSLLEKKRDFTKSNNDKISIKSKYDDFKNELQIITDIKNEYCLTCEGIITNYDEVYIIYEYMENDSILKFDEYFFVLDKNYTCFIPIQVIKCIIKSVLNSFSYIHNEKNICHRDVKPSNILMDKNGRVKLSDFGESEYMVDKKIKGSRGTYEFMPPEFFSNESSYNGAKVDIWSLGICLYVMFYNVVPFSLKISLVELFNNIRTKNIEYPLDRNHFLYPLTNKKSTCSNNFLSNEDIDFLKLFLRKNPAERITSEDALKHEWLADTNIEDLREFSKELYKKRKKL
The target of test [8] is Calcium-dependent protein kinase 4 (Plasmodium falciparum (isolate 3D7)) (UniProt Q8IBS5). Put plainly: PfCDPK4 kinase inhibitors, biochemical, TCAMS library (AID 1159588; cut-off not given, nearly all actives have IC50 up to about 0.91 µM). The conditions noted are these: recombinant PfCDPK4, Kinase-Glo ATP depletion luminescence.
Sequence of Calcium-dependent protein kinase 4 (Plasmodium falciparum (isolate 3D7)) (Q8IBS5 whole entry, looked up): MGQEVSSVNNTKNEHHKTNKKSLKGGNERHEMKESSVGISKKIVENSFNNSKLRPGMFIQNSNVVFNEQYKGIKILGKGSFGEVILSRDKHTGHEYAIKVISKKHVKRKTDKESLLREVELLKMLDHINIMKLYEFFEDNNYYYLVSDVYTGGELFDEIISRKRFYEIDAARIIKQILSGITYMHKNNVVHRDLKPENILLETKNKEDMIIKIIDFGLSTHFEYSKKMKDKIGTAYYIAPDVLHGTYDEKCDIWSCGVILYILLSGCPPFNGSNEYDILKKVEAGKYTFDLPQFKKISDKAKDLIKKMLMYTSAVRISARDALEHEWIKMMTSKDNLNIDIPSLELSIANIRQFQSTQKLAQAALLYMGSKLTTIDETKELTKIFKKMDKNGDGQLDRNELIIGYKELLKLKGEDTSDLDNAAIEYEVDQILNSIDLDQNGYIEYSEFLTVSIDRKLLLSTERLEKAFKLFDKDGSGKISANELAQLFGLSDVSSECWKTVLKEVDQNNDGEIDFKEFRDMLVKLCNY

Results on 20 compounds are retold here after PubChem BioAssay.

Unmarked numbers belong to inactive results. For some of these results: Entries with a potency or affinity are not part of this list. The source made the active and inactive calls. Unless noted, the rule behind the calls is not given here.

Broadly, the inhibition is the change of the read-out against control, counted positive when it falls. Take `C=CCc1cc(Cc2cnc(N)nc2N)cc(CCC)c1O`: the growth inhibition was 2% in test [1] and 90% (active) in test [4]. Besides, the inhibition in test [2] is 54% (active); in test [3], -1%. In addition, the result in test [5], in test [6], in test [7] and in test [8] was inactive.

As for `COc1ccc2ncc(F)c(CCN3C[C@@H]4CCC[C@]4(CNCc4ccc5c(n4)NC(=O)CS5)C3)c2n1`, the growth inhibition in test [1] was 28%; in test [4] it was 87% (active). For the same compound, the figures for the inhibition in test [2] and in test [3] were 18% and 2%, respectively. The outcome in test [5], in test [6], in test [7] and in test [8] was inactive.

With `COc1ccc(NC(=O)[C@H](CC(C)C)Nc2cc(C)nc(Nc3ccccc3)n2)cc1`, the growth inhibition is 92% (active) in test [1] and 101% (active) in test [4]. For the same compound, the inhibition in test [2] is 25%; in test [3] it was -1%. Besides, the outcome in test [5], in test [6], in test [7] and in test [8] was inactive.

For `Cc1cccc(C)c1CNc1ccnc2cc(Br)ccc12`, the growth inhibition in test [1] is 99% (active); in test [4] it was 95% (active). Also, the inhibition in test [2] was 24%; in test [3], -3%. Besides, the result in test [5], in test [6], in test [7] and in test [8] was inactive.

For `c1cc(Cc2ccc(Nc3c4ccccc4nc4ccccc34)cc2)cc(Nc2c3ccccc3nc3ccccc23)c1`, the growth inhibition in test [1] and in test [4] was 100% (active) each time. In addition, the inhibition in test [2] was 91% (active); in test [3], -5%. Besides, the outcome in test [5], in test [6], in test [7] and in test [8] was inactive.

As to `CC(C)(C)c1ccc(NC(=O)c2cccc(CN3CCCN(CC4CCCCC4)CC3)c2)cc1`, the growth inhibition is 47% in test [1] and 93% (active) in test [4]. Also, the inhibition in test [2] was 97% (active); in test [3], 1%. In addition, the outcome in test [5], in test [6], in test [7] and in test [8] was inactive.

As for `CC(=O)Nc1nc(C(=O)Nc2cccc(-c3ccc(-c4nc5c(C)cccc5[nH]4)s3)c2)cs1`, the values for the growth inhibition in test [1] and in test [4] were 67% (active) and 101% (active), respectively. The inhibition was 14% in test [2] and -2% in test [3]. For the same compound, the outcome in test [5], in test [6], in test [7] and in test [8] was inactive.

Consider `Cn1c(Nc2cc(C(C)(C)C)on2)nc2cc(Nc3ccnc(Nc4cccc(S(=O)(=O)N5CCOCC5)c4)n3)ccc21`, for which the figures for the growth inhibition in test [1] and in test [4] were 96% (active) and 101% (active), respectively. In addition, the inhibition in test [2] is 32%; in test [3] it was 5%. Moreover, the outcome in test [5], in test [6], in test [7] and in test [8] was inactive.

Take `Cc1ccc(C)c(-n2c(SCC(=O)Nc3ccc(C(N)=O)cc3)nnc2-c2cccc(Cl)c2)c1`: the growth inhibition in test [1] was 91% (active); in test [4] it was 92% (active). The inhibition in test [2] is 6%; in test [3] it was 4%. In addition, the result in test [5], in test [6], in test [7] and in test [8] was inactive.

Turning to `CCOc1cc(C(=O)NC2CCN(Cc3ccccc3)CC2)ccc1-c1nc2cc(Cl)c(F)cc2[nH]1`, the growth inhibition is 51% (active) in test [1] and 101% (active) in test [4]. Further, the inhibition in test [2] is 13%; in test [3], 4%. Further, the result in test [5], in test [6], in test [7] and in test [8] was inactive.

On to `Oc1ccc(CCCNc2nc(NCc3ccccc3-c3ccccc3)nc(NC3CCNCC3)n2)cc1`, for which the growth inhibition in test [1] is 2%; in test [4], 97% (active). The inhibition was -1% in test [2] and 6% in test [3]. Moreover, the result in test [5], in test [6], in test [7] and in test [8] was inactive.

Regarding `COc1ccc(C2N=C(N)N=C(N)N2c2ccc(Cl)cc2)cc1OC` (stereo not given), the figures for the growth inhibition in test [1] and in test [4] were 4% and 85% (active), respectively. For the same compound, the inhibition in test [2] was 4%; in test [3] it was -1%. The outcome in test [5], in test [6], in test [7] and in test [8] was inactive.

Consider `O=C(Nc1cccc(-c2cccc(-c3nc4ccc(C(F)(F)F)cc4[nH]3)c2)c1)Nc1ccc(F)c(F)c1F`, for which the growth inhibition in test [1] is 100% (active); in test [4], 99% (active). In addition, the figures for the inhibition in test [2] and in test [3] were 71% (active) and 6%, respectively. Moreover, the outcome in test [5], in test [6], in test [7] and in test [8] was inactive.

With `c1ccc(Oc2ccc(Nc3ccnc4ccc(-c5ccccn5)cc34)cc2)cc1`, the values for the growth inhibition in test [1] and in test [4] were 10% and 80% (active), respectively. Besides, the inhibition was 4% in test [2] and -5% in test [3]. For the same compound, the outcome in test [5], in test [6], in test [7] and in test [8] was inactive.

Turning to `CN(C)C1CCN(Cc2ccc(N3CCN(Cc4cccc5[nH]ccc45)CC3)nc2)CC1`, the values for the growth inhibition in test [1] and in test [4] were 17% and 80% (active), respectively. For the same compound, the inhibition in test [2] was 11%; in test [3], -2%. For the same compound, the outcome in test [5], in test [6], in test [7] and in test [8] was inactive.

For the compound `Cc1cc([N+](=O)[O-])ccc1NC(=O)Nc1cccc(C(F)(F)F)c1`, the figures for the growth inhibition in test [1] and in test [4] were 100% (active) and 102% (active), respectively. The results for the inhibition in test [2] and in test [3] were 15% and -1%, respectively. In addition, the outcome in test [5], in test [6], in test [7] and in test [8] was inactive.

In the case of `N#Cc1ccc(N2CCN(Cc3ccc(-c4ccc(-c5nc6ccc(C(F)(F)F)cc6[nH]5)s4)cc3)CC2)nc1`, the growth inhibition is 73% (active) in test [1] and 100% (active) in test [4]. Moreover, the inhibition in test [2] was 13%; in test [3], 4%. For the same compound, the result in test [5], in test [6], in test [7] and in test [8] was inactive.

Regarding `CCCCCCCCN1CCCN(C(=O)c2cccc(NC(=O)Nc3ccc4ccccc4c3)c2)CC1`, the growth inhibition in test [1] is 39%; in test [4] it was 97% (active). For the same compound, the values for the inhibition in test [2] and in test [3] were 39% and 1%, respectively. In addition, the outcome in test [5], in test [6], in test [7] and in test [8] was inactive.

For the compound `Nc1nc2c(cnn2CCCCCCCP(=O)(O)O)c(=O)[nH]1`, the growth inhibition was 91% (active) in test [1] and 94% (active) in test [4]. The values for the inhibition in test [2] and in test [3] were -3% and 4%, respectively. Also, the outcome in test [5], in test [6], in test [7] and in test [8] was inactive.

For the compound `O=C1COc2cc(Cl)c(CNC3CCN(CCc4ccnc5c(F)cc(F)cc45)CC3)nc2N1`, the growth inhibition in test [1] is 49%; in test [4], 98% (active). Moreover, the results for the inhibition in test [2] and in test [3] were 96% (active) and -2%, respectively. The outcome in test [5], in test [6], in test [7] and in test [8] was inactive.
